# Source: PubChem BioAssay
# HT1080 IDH1KD tx: toxicity to HT-1080 IDH1 knockdown cells (counter line); HT-1080 IDH1 knockdown viability, ATP luminescence, 48 h; Potency, µM (highest dose often 46.1 µM), actives largely listed as cytotoxic; 2% of 360,000 active; AID 686971
#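 In this qHTS, HT-1080 cells depleted of IDH1 are exposed for 48 h at 37 °C to compound titrations. Toxicity is scored from CellTiter-Glo luminescence, with DMSO as full viability and medium alone as none.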
# DT40 TDP1 no CPT: qHTS for Inhibitors of human tyrosyl-DNA phosphodiesterase 1 (TDP1): qHTS in cells in absence of CPT. 15% of 420,000 active. DT40 Tdp1-/- hTDP1 cells, no CPT, ATP luminescence, 48 h. Potency, µM (top dose mostly 46.2 µM), most hits filed as inhibitors; also: nearly all actives have a fitted effect of over 55% in size
#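 DT40 Tdp1-/-;hTDP1 cells, no CPT (DMSO vehicle only), 400 cells/well; compounds pin-transferred; ≥48 hr, 37 °C; CellTiter-Glo 30 min RT dark, luminescence read.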
# TGFb inhibitor: blocks TGF-b signaling; 1.2% of 410,000 active; Potency, µM (top dose mostly 46.1 µM), hits mostly inhibitors; AID 588855; HepG2 CAGA-GFP TGF-b/SMAD3 reporter, GFP fluorescence, 18 h; TGF-beta stimulated, 500 pg/mL final; also: nearly all actives have a fitted effect of over 65% in size
#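 Inhibition of TGF-beta-driven CAGA-GFP reporter expression in HEPG2 cells is measured by cellular GFP fluorescence after 18 h stimulation with 500 pg/mL recombinant TGF-beta in 1% FBS medium at 37 degrees C.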
# TDP1 cell CPT: DT40-hTDP1 cell growth loss with CPT; 12% of 420,000 active; AID 686979; Potency, µM (highest dose often 46.2 µM), actives largely listed as inhibitors; chicken DT40 Tdp1-/-;hTDP1 cells + 20 nM CPT, ATP luminescence, 48 h; also: nearly all actives have a fitted effect of over 55% in size
#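 Cell growth measured by CellTiter-Glo luminescence after a minimum 48 h, 37 C compound exposure with 20 nM CPT in Tdp1-knockout DT40 cells stably expressing hTDP1, seeded 400/well; qHTS titration format.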
# HT1080NT lethal: kills 2HG-producing HT-1080-NT fibrosarcoma cells; HT-1080-NT fibrosarcoma viability, CellTiter-Glo ATP luminescence, 48 h; Potency, µM (highest dose often 46.1 µM), actives largely listed as cytotoxic; 1.6% of 360,000 active; AID 686970;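 also: NT is the 2HG producing partner of a matched IDH1 knockdown line; nearly all actives have a fitted effect of over 55% in size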
#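 HT-1080-NT fibrosarcoma cells (2HG-overproducing), 750 cells/well in RPMI with 5% FBS, dosed after 2 h and incubated 48 h at 37C. CellTiter-Glo luminescence normalized to DMSO and no-cell wells; concentration-response curves fitted and classed.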
# HepG2 tox: HepG2 cytotoxicity, counter-screen for TGF-b inhibitors; HepG2 CAGA-GFP viability, ATP luminescence, 18 h; Potency, µM (titrated, usually from 46.1 µM), usual class: cytotoxic; 0.76% of 410,000 active; AID 588856
#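 HepG2 CAGA-GFP cells (1000/well, DMEM with 1% FBS) received compound, then TGF-beta at 500 pg/mL final, and were incubated 18 hours at 37 degrees C. Viability was read by CellTiter-Glo luminescence. Media-only wells were set as complete cell-killing and DMSO as no toxicity.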
# A number is an active result; . = inactive; ? = inconclusive; / = not tested or not shown. The list is not random: actives were taken first. Their share in the collection is about 17%. Calls follow the shape of the dose curve; as a rule, active = well fitted curve in the direction sought with a large enough effect; inconclusive = small, poorly fitted or top-dose-only effect, or another doubt; inactive = no such curve, though single readings can be large; an effect the other way counts as inactive or inconclusive.
SMILES,HT1080 IDH1KD tx,DT40 TDP1 no CPT,TGFb inhibitor,TDP1 cell CPT,HT1080NT lethal,HepG2 tox
CCOc1ccc(C(=O)NCc2ccc3c(c2)OCO3)cc1,.,.,.,?,.,.
O=C1CNC(=S)N1C(CO)c1ccccc1 (stereo not drawn),.,.,.,.,.,.
CC(C)Oc1ccc(CNC(=O)c2cc3cccc4c3n2CC(C)S4)cc1 (stereo not drawn),/,?,?,?,/,.
COc1ccc(N2CCN(C(=O)c3cc4c(-c5ccc(Cl)cc5)nn(C)c4s3)CC2)cc1,.,16.4µM,.,?,.,.
CCC1CCc2sc(C(=O)NCC(c3ccc(OC)cc3)N3CCCC3)cc2C1 (stereo not drawn),?,23µM,?,?,?,.
Cc1ccc(C2C(C#N)=C(N)N(c3ncn[nH]3)C3=C2C(=O)CC(C)(C)C3)cc1 (stereo not drawn),.,.,.,.,.,.
Cc1cc2c(cc1C)/C(=N/NC(=O)c1ccccn1)CCC2,.,23µM,.,?,.,.
CC1(Cc2cc(Cl)ccc2C(F)(F)F)C(=O)Nc2cc(C(F)(F)F)ccc21 (stereo not drawn),21µM,15µM,?,23µM,?,18µM
Cc1ccc(/C=C/C(=O)Nc2nc3ccccc3[nH]2)cc1,.,?,.,13µM,.,.
COc1ccc(OC)c(C(c2nnnn2C2CCCC2)N2CCN(c3ccccc3)CC2)c1 (stereo not drawn),.,20.6µM,.,?,.,.
COc1ccc(CCNC(=O)c2nc(SCc3ccc(F)cc3)ncc2Cl)cc1OC,/,?,?,20.6µM,/,.
COc1ccc(Nc2nc3[nH]c(=O)cc(O)c3s2)cc1,.,18µM,.,12µM,.,.
CCN(CC)c1ccc(NC(=O)/C=C/c2cc(Br)ccc2OC)cc1,.,?,?,?,.,.
O=C(c1ccc(COc2ccccc2Br)o1)N1CCN(c2ccccn2)CC1,.,.,.,.,.,.
O=C(O)c1cnc(-c2ccccc2)nc1Sc1ccc(Cl)cc1Cl,.,.,.,.,.,.
CC[C@@]1(c2ccccc2C)C(=O)N(C(=O)OC)N1C(=O)OC,.,?,?,13µM,.,.
O=C(Nc1cc(S(=O)(=O)N2CCOCC2)ccc1O)c1ccc(NS(=O)(=O)c2ccc(Cl)s2)cc1,.,.,.,.,.,.
CC(=O)Nc1nc(-c2ccc3c(c2)CCN3C(=O)C2CC2)c(C)s1,?,1.3µM,.,1.5µM,.,.
COc1ccc2c(CNCCc3cccs3)c(C(=O)O)n(Cc3ccccc3C)c2c1,/,5.2µM,?,8.2µM,/,.
CCn1nnc2cc(C(=O)Nc3cc(OC)cc(OC)c3)ccc21,.,.,.,.,.,.
Cc1ccccc1Nc1c(-c2ccc(Cl)cc2)nc2c(C)cccn12,/,.,.,?,/,.
O=c1cc(N2CCCCC2)c(-c2ccccc2)nn1Cc1c(Cl)cccc1Cl,16µM,16µM,10µM,?,18µM,18µM
Cc1cc(Br)cn2c(Cc3ccsc3)c(-c3ccccc3)nc12,.,?,?,?,.,.
COc1ccc(CNC(=O)C[C@H]2C[C@H](C(=O)N(C(C)C)C(C)C)[C@@]3(C)c4[nH]c5cc(CCC(=O)N(C)C)ccc5c4CCN3C2=O)cc1OC,.,?,.,.,.,.
Cc1cc(Br)ccc1NC(=O)CNC(=O)CNc1cccc([N+](=O)[O-])c1,.,?,?,21µM,.,.
SMILES,HT1080 IDH1KD tx,DT40 TDP1 no CPT,TGFb inhibitor,TDP1 cell CPT,HT1080NT lethal,HepG2 tox
CCc1cccc(C)c1NC(=O)CSc1n[nH]c(-c2ccccc2)n1,/,?,.,?,/,.
COc1ccc(N2CCN(C(=O)CSc3nnc4c(C)cc5c(C)cc(C)cc5n34)CC2)cc1,.,23µM,.,?,.,.
COc1ccc(-c2nc(C)c(CCNC(=O)C(=O)Nc3cc(C)cc(C)c3)s2)cc1OC,/,/,.,/,/,.
CC(C)c1ccc(C2c3c(-c4ccccc4O)n[nH]c3C(=O)N2CCc2ccccc2)cc1 (stereo not drawn),/,12µM,.,?,/,.
CC(C)(C)c1ccc(CC(=O)N2CCC2(C)C(=O)O)cc1 (stereo not drawn),.,.,.,.,.,.
COc1ccc(-c2nc(Cn3c(SCc4cccc(C(F)(F)F)c4)nc4cccnc43)c(C)o2)cc1OC,/,?,?,?,/,.
